Measurements taken from PubChem BioAssay.

Each compound was assayed against E3 ubiquitin-protein ligase XIAP (Homo sapiens) (UniProt P98170) (assay: small molecules binding XIAP protein – biophysical, small-molecule microarray, fluorescence 635 nm, primary screen (AID 1181;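 note: score merges 667 nm emission and signal to noise over triplicate slides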)). Details: higher = more signal.
Chain of E3 ubiquitin-protein ligase XIAP (Homo sapiens) (P98170 whole entry, looked up): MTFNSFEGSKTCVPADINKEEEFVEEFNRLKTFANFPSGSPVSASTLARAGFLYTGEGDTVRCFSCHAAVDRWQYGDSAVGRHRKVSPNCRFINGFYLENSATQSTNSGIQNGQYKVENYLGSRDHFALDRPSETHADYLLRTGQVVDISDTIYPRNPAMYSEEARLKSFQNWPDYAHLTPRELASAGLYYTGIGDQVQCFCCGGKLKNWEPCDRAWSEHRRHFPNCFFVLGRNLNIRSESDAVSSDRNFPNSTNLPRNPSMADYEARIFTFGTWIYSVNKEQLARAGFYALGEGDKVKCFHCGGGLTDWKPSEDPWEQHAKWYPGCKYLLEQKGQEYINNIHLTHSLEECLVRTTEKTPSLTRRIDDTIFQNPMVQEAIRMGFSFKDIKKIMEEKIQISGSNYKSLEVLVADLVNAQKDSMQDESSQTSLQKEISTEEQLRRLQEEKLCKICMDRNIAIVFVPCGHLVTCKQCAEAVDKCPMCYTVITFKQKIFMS
`COC(=O)[C@@]1(Cc2ccc(OC)cc2)[C@H]2c3cc(C(=O)N4CCCC4)n(CCc4ccccn4)c3C[C@H]2CN1C(=O)c1ccccc1` showed a composite z-score of 0.0976.
Compound `CC(=O)N1Cc2ccccc2C[C@@]2(N=C(c3ccc(OCCCO)cc3)O[C@H]2c2ccccc2)C1=O` has a composite z-score of 0.0651.
For `CC(C)NC(=O)[C@@]1(c2ccc([N+](=O)[O-])cc2)CC(=O)N(C(C)C)[C@@H]1c1ccc(CO)cc1`, the composite z-score was -0.369.
With `CC(C)C(O)C1C=CC2C(=O)N(C)C(=O)C2N1N1CCCCC1` (stereo not given) the composite z-score was -0.0448.
`CCCC[C@@H]1C[C@H]1[C@@H](NC(=O)c1ccccc1)c1ccccc1` showed a composite z-score of -0.0289.
Compound `CCN(CC)c1ccc(N2CC=CC34O[C@@H]5/C=C\CCCOC(=O)C5[C@H]3C(=O)N(CCCO)[C@@H]4C2=O)cc1` (stereo not given in full) has a composite z-score of 0.559.
In the case of `COc1ccc(C(O)C2C=CC3C(=O)N(c4ccccc4)C(=O)C3N2Nc2ccccc2)c2ccccc12` (stereo not given), the composite z-score is reported as -0.0049.
`O=[N+]([O-])c1ccc(C[n+]2ccc(CCCO)cc2)o1` was tested, and the composite z-score was 0.905.
`C[N+](C)(C)CCCCNC(=O)[C@H]1C[C@H]2C(=O)N3CCC[C@H]3C(=O)N2[C@H]1c1ccc(O)cc1` showed a composite z-score of 0.455.
Compound `COCCOC(=O)N1C(=O)[C@@]2(c3ccccc31)[C@H](C(=O)N1CCCCCCC1)[C@H]1C(=O)O[C@H](c3ccccc3)[C@H](c3ccccc3)N1[C@@H]2c1ccccc1OCCO` has a composite z-score of 0.496.
Work on `C=CCC(OC(C)=O)[C@@H]1[C@@H](N(Cc2ccc(-c3ccccc3)cc2)C(=O)c2ccc(C)cc2)c2cc(OCCCO)ccc2N1C(=O)Cc1ccc(OC)cc1` (stereo not given in full) yielded a composite z-score of -0.165.
For `COC(=O)[C@@]1(Cc2ccc(OC)cc2)[C@H]2c3cc(C(=O)N4CCCC4)n(C[C@H](O)CO)c3C[C@H]2CN1C(=O)c1ccccc1`, the composite z-score was -0.0251.
For `O=C1O[C@H](c2ccccc2)[C@H](c2ccccc2)N2[C@H]1[C@@H](C(=O)NC[C@H](O)c1ccccc1)[C@]1(C(=O)Nc3ccc(C#CC4=CCCCC4)cc31)[C@H]2c1ccc(O)cc1`, the composite z-score was -0.124.
Work on `COc1ccc([Si](C)(C)[C@@H]2[C@@H](CCO)O[C@]3(C(=O)N(Cc4ccccc4)c4ccc(N(C=O)c5ccccc5)cc43)[C@H]2C)cc1` yielded a composite z-score of 0.0031.
With `COc1cc(NN2C(C(O)c3ccccc3)C=CC3C(=O)N(c4ccccc4)C(=O)C32)cc(OC)c1OC` (stereo not given) the composite z-score was 0.219.
Work on `CN(C)CCCCNC(=O)[C@@H]1C[C@@H]2C(=O)N[C@@H](CCCCN)C(=O)N2[C@@H]1c1cccc(OCCO)c1` yielded a composite z-score of -0.32.
`COc1c(C)cc(-c2cc3c(c(-c4ccccc4)n2)[Si](C(C)C)(C(C)C)O[C@H]3c2ccccc2)cc1C` gave a composite z-score of -0.0186.
`[N-]=[N+]=NCc1ccccc1C[C@]1(C(=O)NCc2ccccc2)COC(c2ccc(OCCCO)cc2)=N1` gave a composite z-score of 0.488.
`C=CCOC(=O)[C@@H]1[C@H]2C(=O)O[C@H](c3ccccc3)[C@H](c3ccccc3)N2[C@H](c2ccc(OCCOC(=O)[C@H]3C[C@H]4C(=O)N[C@@H](CCCC[N+](C)(C)C)C(=O)N4[C@H]3c3cccc(OCCO)c3)cc2)[C@@]12C(=O)Nc1ccc(I)cc12` gave a composite z-score of 0.104.
`O=C1OCC=C[C@H]2OC34C=CCN(c5ccc(Cl)cc5)C(=O)[C@H]3N(CCCO)C(=O)[C@@H]4[C@@H]12` (stereo not given in full) showed a composite z-score of 0.0593.
`O=c1cccc(-c2ccccc2)o1` was tested, and the composite z-score was 0.045.
For `C=C(COC)C(=O)CC[C@H](OC(=O)c1cccnc1)c1ccccc1OCCO`, the composite z-score was -0.0143.
`CCCCCN1CC=CC23O[C@@H]4C=CCCOC(=O)C4[C@H]2C(=O)N(CCCO)[C@@H]3C1=O` (stereo not given in full) gave a composite z-score of -0.162.
In the case of `CCN(CC)c1ccc(N2CC=CC34O[C@@H]5C=CCOC(=O)[C@@H]5[C@H]3C(=O)N(CCCCCO)[C@@H]4C2=O)cc1` (stereo not given in full), the composite z-score is reported as 0.532.
For `C#C[C@H]1Oc2ccccc2S(=O)(=O)N2CCC[C@@H]12`, the composite z-score was -0.299.
`O=C1C2C=CC(C(O)c3ccc(B(O)O)cc3)N(Nc3ccc([N+](=O)[O-])cc3)C2C(=O)N1c1ccccc1` (stereo not given) was tested, and the composite z-score was 0.0823.
For `O=C1OCCC/C=C\[C@H]2OC34C=CCN(CCN5CCOCC5)C(=O)[C@H]3N(CCO)C(=O)[C@@H]4C12` (stereo not given in full), the composite z-score was 0.685.
In the case of `CC(=O)n1cc(C(O)C2C=CC3C(=O)N(c4ccccc4)C(=O)C3N2Nc2ccc(C#N)cc2)c2ccccc21` (stereo not given), the composite z-score is reported as 0.147.
Compound `COc1ccc(C(=O)Nc2cccc(CN3C(=O)[C@@]4(O[C@@H](CCn5cc([C@H](O)c6ccccc6)nn5)[C@H]([Si](C)(C)c5ccc(OC)cc5)[C@H]4C)c4ccccc43)c2)cc1` has a composite z-score of -0.0228.
`COC(=O)[C@@]1(Cc2ccc(F)cc2)[C@H]2c3cc(C(=O)N4CCCC4)n(CCc4ccc(OC)c(Br)c4)c3C[C@H]2CN1C(=O)c1ccccc1` showed a composite z-score of 0.183.
Compound `CC(C)N1C(=O)c2ccccc2[C@](C)(C(=O)NC2CC2)[C@@H]1c1ccc(CO)cc1` has a composite z-score of -0.0536.
`CCCNC(=O)[C@@]1(C)c2ccccc2C(=O)N(Cc2ccc(OC(F)(F)F)cc2)[C@H]1c1ccc(CO)cc1` showed a composite z-score of -0.0599.
Work on `C=CCC(OC(C)=O)[C@@H]1[C@@H](N(Cc2ccc(-c3cccc(C(F)(F)F)c3)o2)C(=O)Cc2ccc(OC)cc2)c2cc(OCCCO)ccc2N1C(=O)Cc1ccc(OC)cc1` (stereo not given in full) yielded a composite z-score of -0.0879.
`COC(=O)[C@@]1(Cc2ccccc2)[C@H]2c3cc(C(=O)N(C)C)n(Cc4cc(F)c(F)c(F)c4)c3C[C@H]2CN1C(=O)c1ccccc1` was tested, and the composite z-score was 0.272.
`C=C(C)[C@@H]1CC=C(C(O)C2C=CC3C(=O)N(Cc4ccccc4)C(=O)C3N2n2cnnc2)CC1` (stereo not given in full) showed a composite z-score of 1.74.
